# According to PubChem BioAssay (NCATS):
# Records with an inconclusive call do not appear. Calls of active or inactive are those of the source. The call rests on the fitted dose curve; in most records, active means well fitted cell-killing curve with a large enough effect; inconclusive means small, poorly fitted or top-dose-only effect, or effect the other way; inactive means no such curve, though single readings can be large or run the other way.
# Tests used:
# [1] = Viability qHTS for spleen associated tyrosine kinase inhibitor (SYKi) naive MV4-11 cells (AID 1963823); further: nearly all actives have a fitted effect of over 40% in size
# Outline: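 Luminescence from CellTiter-Glo, developed 10 min at room temperature, gave viability of MV4-11 cells never exposed to SYK inhibitor. Cells (500/well) had been incubated with compounds for 72 hr under standard culture conditions.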
# [2] = Viability qHTS for spleen associated tyrosine kinase inhibitor (SYKi) drug resistant MV4-11 cells (AID 1963824); further: nearly all actives have a fitted effect of over 35% in size
# Outline: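 CellTiter-Glo luminescence, read 10 min after reagent addition, reports viability after a 72 hr compound exposure. Cells are an MV4-11 line made resistant to SYK inhibition, seeded at 500 per well onto compound-containing plates.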
# Potency means the concentration at half of the fitted maximal effect.
Compound,Potency [1],Potency [2]
Oc1ccc(CNc2ccccc2F)c2cccnc12,2910 nM (active),4610 nM (active)
O=C(O)c1ccc(OC2OC(CO)C(O)C(O)C2O)cc1 (stereo not given),inactive,inactive
CC12CCC(OC3OC(CO)C(O)C(OC4OC(CO)C(O)C(O)C4O)C3O)CC1CCC1C2CCC2(C)/C(=C3/COC(=O)C3)CCC12O (stereo not given),inactive,inactive
CCOc1cc(CNC2CCCC2)cc(Cl)c1OCc1ccc(Cl)cc1,4610 nM (active),5800 nM (active)
CC12CC(c3ccoc3)OC(=O)C1CCC1(C)C2CCC(O)C1(C)O (stereo not given),inactive,inactive
C=C1C(=O)OC2/C=C(\CO)CC/C=C(\C=O)C(OC)C(OC(=O)C(C)CC)C12 (stereo not given),10000 nM (active),2520 nM (active)
CC(O)/C=C/C1(O)C(C)C(O)C(O[C@@H]2O[C@H](CO)[C@@H](O)[C@H](O)[C@H]2O)CC1(C)C (stereo not given in full),inactive,inactive
O=[N+]([O-])c1cccc2[nH]c(CNc3nc(N4CCOCC4)nc4c3ncn4-c3ccsc3)nc12,14.6 nM (active),20.6 nM (active)
COc1cc(C(=O)NC2CCN(C)CC2)c(F)cc1Nc1ncc2c(n1)N(C1CCCC1)CC(F)(F)C(=O)N2C,20.6 nM (active),9.2 nM (active)
CC(=O)O[C@H]1CC(C)(C)CC2[C@]13CO[C@@]21CCC2[C@@]4(C)CC[C@H](O[C@@H]5OC[C@H](O[C@@H]6O[C@H](CO)[C@@H](O)[C@H](O)[C@H]6O[C@@H]6OC[C@@H](O[C@@H]7O[C@H](CO)[C@@H](O)[C@H](O)[C@H]7O)[C@H](O)[C@H]6O)[C@H](O)[C@H]5O[C@@H]5O[C@H](CO)[C@@H](O)[C@H](O)[C@H]5O)[C@@](C)(CO)C4CC[C@@]2(C)[C@]1(C)C[C@H]3O (stereo not given in full),1550 nM (active),1230 nM (active)
